Screening data as filed in PubChem.
KB-3-1 cytotox = kills parental KB-3-1 adenocarcinoma cells | Potency, µM (titrated, usually from 46.1 µM), actives largely listed as cytotoxic | actives 1.4% (n = 400,000) | KB-3-1 viability, CellTiter-Glo ATP luminescence, 72 h | AID 1347075; further: on the % scale 0 is the no-effect control and ±100 the full control effect; nearly all actives have a fitted effect of over 60% in size
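KB-3-1 parental drug-naive adenocarcinoma cells in DMEM/10% FBS, incubated 72 h at 37 C with pin-transferred compounds across a concentration series. Viability by CellTiter-Glo luminescence; concentration-response curves fitted after normalization.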
HT1080-NT tox = kills 2HG-producing HT-1080-NT fibrosarcoma cells | HT-1080-NT fibrosarcoma viability, CellTiter-Glo ATP luminescence, 48 h | Potency, µM (titrated, usually from 46.1 µM), without a hit: top-dose activity, negative = less viability, most hits filed as cytotoxic | actives 1.6% (n = 360,000);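 further: NT is the 2HG producing partner of a matched IDH1 knockdown line; 0% = DMSO-treated cells and -100% = media-only wells without cells; nearly all actives have a fitted effect of over 55% in size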
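Viability by CellTiter-Glo luminescence after 48 h compound exposure at 37C of HT-1080-NT cells (750/well, RPMI, 5% FBS). % activity scaled between DMSO wells and medium-only wells, then curve-fitted and categorized by curve class.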
SW480 rerep = induces DNA re-replication in SW480 colon adenocarcinoma cells | SW480 DNA re-replication, Hoechst DNA content imaging, 48 h | Potency, µM (doses to about 46.1 µM), for inactives: at the top dose re-replication activation, hits mostly activators | actives 1.8% (n = 340,000); further: % of control where 0% means no effect; nearly all actives have a fitted effect of over 55% in size
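Readout is total intensity of Hoechst-stained nuclei, excited at 405 nm and collected at 500-530 nm. Compound treatment lasted 48 hr at 37 C in 5% CO2 before staining.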
HT1080 IDH1KD tx = HT-1080 IDH1 knockdown cell toxicity (counter line); actives 2% (n = 360,000); AID 686971; Potency, µM (series often up to 46.1 µM), inactives show at the top dose activity, negative = toxicity, hits mostly cytotoxic; HT-1080 IDH1 knockdown viability, ATP luminescence, 48 h;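 further: 0% = DMSO wells and -100% = cell-free medium wells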
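Luminescent ATP read-out (CellTiter-Glo, 10 min at room temperature) after 48 h compound exposure at 37 °C gave viability of IDH1-knockdown HT-1080 cells. Activity was normalised to DMSO and cell-free wells, then fitted as concentration-response curves.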
MCF10A rerep = inducers of DNA re-replication in MCF 10A breast cells | AID 624296 | actives 2.9% (n = 350,000) | MCF 10A DNA re-replication, Hoechst nuclear intensity, 48 h | Potency, µM (series often up to 46.1 µM), for inactives: top-dose activity, positive = re-replication, actives largely listed as activators; further: % of control where 0% means no effect; nearly all actives have a fitted effect of over 50% in size
KB-V1 cytotox = kills drug-selected multidrug resistant KB-V1 cells; KB-V1 MDR cells viability, CellTiter-Glo, 72 h; Potency, µM (titrated, usually from 46.1 µM), hits mostly cytotoxic; actives 3.4% (n = 400,000); AID 1347076; further: on the % scale 0 is the no-effect control and ±100 the full control effect; nearly all actives have a fitted effect of over 60% in size
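Potencies derive from concentration-effect curves fitted to normalized luminescence (CellTiter-Glo) of KB-V1 cells treated for 72 h at 37 degrees C in phenol-red-free DMEM containing 10% FBS.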
Active calls of the source: *; [ ] = dose if it differs, or a comment. In the library only some 8% were active in any assay of this set; here they are far more common. The call rests on the fitted dose curve; in most records, active means well fitted curve in the direction sought with a large enough effect; inconclusive means small, poorly fitted or top-dose-only effect, or another doubt; inactive means no such curve, though single readings can be large; an effect the other way counts as inactive or inconclusive. Potency means the concentration at half of the fitted maximal effect.

COc1ccc(Cl)cc1NC(=O)CSc1ncnc2c1oc1ccccc12 was read as KB-3-1 cytotox inactive, HT1080-NT tox -1%, SW480 rerep -154%, HT1080 IDH1KD tx 8%, MCF10A rerep 0% and KB-V1 cytotox inactive.
CN(C)P(=O)(C(Cl)=C(N1CCCCC1)N1CCCCC1)N(C)C was read as KB-3-1 cytotox inactive, HT1080-NT tox -28%, SW480 rerep -2%, HT1080 IDH1KD tx 13µM*, MCF10A rerep -1% and KB-V1 cytotox inactive.
COc1ccc(C(=O)Nc2ccccc2-c2nnn(CC(=O)Nc3ccc4c(c3)OCCO4)n2)cc1 was read as KB-3-1 cytotox inactive, HT1080-NT tox -1%, SW480 rerep 4%, HT1080 IDH1KD tx 2%, MCF10A rerep 16µM* and KB-V1 cytotox inconclusive.
For O=C1CN=C(c2ccccc2)c2c(sc3c2CCCC3)N1 the results were KB-3-1 cytotox inactive, HT1080-NT tox inconclusive, SW480 rerep -70%, HT1080 IDH1KD tx 23µM*, MCF10A rerep inconclusive and KB-V1 cytotox inconclusive.
`N=c1c2c(n(Cc3ccc(Cl)cc3Cl)c3c1CCC3)CCCC2` gave KB-3-1 cytotox inconclusive, HT1080-NT tox 21µM*, SW480 rerep inconclusive, HT1080 IDH1KD tx 15µM*, MCF10A rerep 18% and KB-V1 cytotox inactive.
COc1cc2c(cc1O)C(Cc1ccc(O)cc1)NCC2 (stereo unspecified) was read as KB-3-1 cytotox inconclusive, HT1080-NT tox 3%, SW480 rerep 15%, HT1080 IDH1KD tx 3%, MCF10A rerep -21% and KB-V1 cytotox inactive.
`O=c1[nH]c2ccccc2n1C1CCN(Cc2ccc(-c3nc4ccc(F)cc4nc3-c3ccccc3)cc2)CC1` gave KB-3-1 cytotox inconclusive, HT1080-NT tox 21µM*, HT1080 IDH1KD tx inconclusive and KB-V1 cytotox inconclusive.
`O=c1[nH]c2ccccc2n1CCCN1CCC(n2c(=O)[nH]c3cc(Cl)ccc32)CC1` gave KB-3-1 cytotox inactive, HT1080-NT tox -1%, SW480 rerep 1%, HT1080 IDH1KD tx -27%, MCF10A rerep inconclusive and KB-V1 cytotox inactive.
For O=P(OC1CCCCC1)(OC1CCCCC1)C(O)c1c(Cl)cccc1Cl (stereo unspecified) the results were KB-3-1 cytotox inconclusive, HT1080-NT tox -2%, SW480 rerep 9%, HT1080 IDH1KD tx -8%, MCF10A rerep inconclusive and KB-V1 cytotox 18µM*.
For CCOC(=O)C(C)Oc1cc(C)cc2oc(=O)c3c(c12)CCCC3 (stereo unspecified) the results were KB-3-1 cytotox inactive, HT1080-NT tox -1%, SW480 rerep -2%, HT1080 IDH1KD tx -8%, MCF10A rerep inconclusive and KB-V1 cytotox 10µM*.
`Cc1nn(Cc2ccc(Cl)cc2Cl)c(Cl)c1C(=O)O` gave KB-3-1 cytotox inactive, HT1080-NT tox -1%, SW480 rerep inconclusive, HT1080 IDH1KD tx -6%, MCF10A rerep 14% and KB-V1 cytotox inactive.
O=c1[nH]c2ccccc2n1C1CCN(Cc2ccc(-c3nc4ccccc4nc3-c3ccccc3)cc2)CC1 was read as KB-3-1 cytotox inconclusive, HT1080-NT tox inconclusive, HT1080 IDH1KD tx inconclusive and KB-V1 cytotox 23µM*.
Screening O=C(CSc1nc(-c2ccc(Cl)cc2)[nH]c(=O)n1)Nc1cccc(Cl)c1 returned KB-3-1 cytotox inactive, HT1080-NT tox -8%, SW480 rerep -55%, HT1080 IDH1KD tx -20%, MCF10A rerep inconclusive and KB-V1 cytotox inactive.
`CC(C)C[C@H]1C(=O)N2CCC[C@H]2[C@]2(O)O[C@](NC(=O)[C@@H]3C=C4c5cccc6[nH]c(Br)c(c56)CC4N(C)C3)(C(C)C)C(=O)N12` (stereo partly specified) gave KB-3-1 cytotox inactive, HT1080-NT tox -21%, SW480 rerep inconclusive, HT1080 IDH1KD tx inconclusive, MCF10A rerep inconclusive and KB-V1 cytotox inconclusive.
For COc1ccc(-n2cnc3cc(C(=O)N4CCC5(CC4)OCCO5)ccc32)cc1 the results were KB-3-1 cytotox 15µM*, HT1080-NT tox inconclusive, SW480 rerep inconclusive, HT1080 IDH1KD tx 16µM*, MCF10A rerep inconclusive and KB-V1 cytotox inconclusive.
For Cc1cc(C(=O)Cn2nnc(-c3ccc(Cl)cc3)n2)c(C)n1-c1ccccc1 the results were KB-3-1 cytotox inactive, HT1080-NT tox -18%, SW480 rerep -1%, HT1080 IDH1KD tx -14%, MCF10A rerep inconclusive and KB-V1 cytotox inactive.
`CCC(C)(S(=O)(=O)CC)S(=O)(=O)CC` gave SW480 rerep 7% and MCF10A rerep 4%.
For Cc1ccc2c(c1)C(c1ccccc1)=NCC(=O)N2 the results were KB-3-1 cytotox inactive, HT1080-NT tox 5%, SW480 rerep 7%, HT1080 IDH1KD tx -3%, MCF10A rerep -14% and KB-V1 cytotox inactive.
CC[C@H]1CN2CCc3cc(OC)c(OC)cc3C2C[C@@H]1C[C@H]1NCCc2cc(OC)c(OC)cc21 (stereo partly specified) was read as KB-3-1 cytotox 0.21µM*, HT1080-NT tox 0.052µM*, SW480 rerep inconclusive, HT1080 IDH1KD tx 0.052µM*, MCF10A rerep inconclusive and KB-V1 cytotox 2.1µM*.
`CC(C)C(=O)c1cn(Cc2ccccc2C#N)c2ccccc12` gave KB-3-1 cytotox inactive, HT1080-NT tox -24%, SW480 rerep 4%, HT1080 IDH1KD tx -24%, MCF10A rerep 2% and KB-V1 cytotox inconclusive.
Cc1cc(C(=O)Nc2ccc3c(c2)OCCO3)nn1C(C)(C)C was read as KB-3-1 cytotox inactive, HT1080-NT tox 1%, SW480 rerep -1%, HT1080 IDH1KD tx -4%, MCF10A rerep 9% and KB-V1 cytotox inactive.
NCC(=O)c1ccccc1 was read as KB-3-1 cytotox inconclusive, HT1080-NT tox 0%, SW480 rerep -2%, HT1080 IDH1KD tx 3%, MCF10A rerep -1% and KB-V1 cytotox inconclusive.
For Cc1cc(OCC(=O)N2CCN(CCc3ccccn3)CC2)cc(C)c1Cl the results were KB-3-1 cytotox inactive and KB-V1 cytotox inactive.
For CC(CCC(=O)O)C1CCC2C3C(=O)C[C@@H]4CC(=O)CC[C@@]4(C)C3CC(=O)[C@]12C (stereo partly specified) the results were SW480 rerep inconclusive and MCF10A rerep 10%.
CCN(CC)C(=O)/C(Cl)=C(\C)OP(=O)(OC)OC was read as SW480 rerep 1% and MCF10A rerep 6%.
